From PubChem BioAssay AID504339 (National Center for Advancing Translational Sciences (NCATS), 2011)
Hit rate of the full screen: of about 390,000 compounds, about 17,000 (4.4%) were called active. Another 8% or so got no clear call; they are omitted. Calls follow the shape of the dose curve; as a rule, active = well fitted inhibition curve with a large enough effect; inconclusive = small, poorly fitted or top-dose-only effect; inactive = no such curve, though single readings can be large or run the other way. This excerpt belongs to a sample that is enriched for actives.

Target: Lysine-specific demethylase 4A (Homo sapiens) (UniProt O75164)
Experiment: qHTS Assay for Inhibitors of JMJD2A-Tudor Domain; also: nearly all actives have a fitted effect of over 50% in size
Details: AlphaScreen JMJD2A-Tudor / H3K4me3 peptide binding; series mostly up to 114 µM; activity change, negative = inhibition: at the top concentration
% is scaled to controls: 0 for no effect and ±100 for the full control effect; potency is read from the fitted curve at half-maximal effect.

Chain of Lysine-specific demethylase 4A (Homo sapiens) (O75164 whole entry, looked up, the tested form may be a part): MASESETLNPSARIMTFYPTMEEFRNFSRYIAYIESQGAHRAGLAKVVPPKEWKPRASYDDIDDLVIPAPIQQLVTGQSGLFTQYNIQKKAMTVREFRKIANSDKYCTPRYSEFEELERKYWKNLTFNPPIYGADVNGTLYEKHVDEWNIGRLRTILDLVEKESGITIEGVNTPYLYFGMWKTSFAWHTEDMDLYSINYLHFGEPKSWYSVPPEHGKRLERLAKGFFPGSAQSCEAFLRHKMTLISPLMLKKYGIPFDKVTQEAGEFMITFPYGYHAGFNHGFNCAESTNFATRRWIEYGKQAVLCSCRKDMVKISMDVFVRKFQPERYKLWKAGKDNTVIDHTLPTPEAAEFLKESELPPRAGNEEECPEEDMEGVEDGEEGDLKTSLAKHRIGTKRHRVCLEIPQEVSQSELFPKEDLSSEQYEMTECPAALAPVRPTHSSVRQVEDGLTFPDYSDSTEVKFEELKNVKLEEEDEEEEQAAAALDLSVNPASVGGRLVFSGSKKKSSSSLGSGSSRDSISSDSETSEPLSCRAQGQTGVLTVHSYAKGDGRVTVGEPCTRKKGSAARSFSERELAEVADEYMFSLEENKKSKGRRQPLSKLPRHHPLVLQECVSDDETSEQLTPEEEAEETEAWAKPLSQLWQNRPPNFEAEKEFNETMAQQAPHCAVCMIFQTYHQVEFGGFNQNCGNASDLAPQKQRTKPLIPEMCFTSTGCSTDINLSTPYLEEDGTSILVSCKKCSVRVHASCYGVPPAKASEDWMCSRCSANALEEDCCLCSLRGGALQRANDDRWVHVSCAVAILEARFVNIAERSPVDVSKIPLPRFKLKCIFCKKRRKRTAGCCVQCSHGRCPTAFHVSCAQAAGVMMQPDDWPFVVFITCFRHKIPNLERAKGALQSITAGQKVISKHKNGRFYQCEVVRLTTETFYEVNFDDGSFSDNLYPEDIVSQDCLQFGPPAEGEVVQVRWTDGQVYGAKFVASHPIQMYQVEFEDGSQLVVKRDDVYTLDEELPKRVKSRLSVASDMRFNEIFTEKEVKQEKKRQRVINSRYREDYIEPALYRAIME

Activity change, negative = inhibition, inactive:
COC(C(=O)Nc1ccc(C(C)=O)cc1)c1ccccc1 (stereo not given) -6.88%
Cc1ccc(CSc2oc(-c3cccs3)nc2S(=O)(=O)c2ccc(C)cc2)cc1 -1.37%
Cc1ccc(Cn2ncc3c4sc(C)cc4n(C)c3c2=O)c(C)c1 -15.8%
CCN(CC)C(=O)CSc1nc2cc3c(cc2c(=O)n1CCCC(=O)NCc1ccc2c(c1)OCO2)OCO3 -12.7%
COc1cccc(CNC(=O)Cn2c(=O)c3cccn3c3ccc(F)cc32)c1OC -5.59%
CCc1ccc(NC(=O)c2ccc(Cn3cc([N+](=O)[O-])cn3)cc2)cc1 -12.8%
CC(C)Sc1nc(N)nc2c1ncn2C1OC(CO)C(O)C1O (stereo not given) -8.97%
CCc1ccc2oc(-c3ccc(C)c(NC(=O)/C=C/c4ccco4)c3)nc2c1 -16.7%
Cc1ccccc1CNC(=O)c1cccc(NC(=O)c2nsc3ccccc23)c1 -2.6%
COc1ccc(CN2CCCC(N3CCc4ccccc4C3)C2)c(O)c1 (stereo not given) -25.6%
COc1ccccc1CNC(=O)C(Cc1ccccc1)NS(=O)(=O)c1ccc2c(c1)oc(=O)n2C (stereo not given) -15.5%
Clc1ccc(-n2nnnc2CN2CCCCC2)cc1Cl 6.72%
Cc1nnc(NCc2ccccc2)c2c1nnn2Cc1ccc(F)cc1 -13.8%
CCCC12CN3CC(C)(CN(C1)C3c1ccccc1Cl)C2=O (stereo not given) 2.75%
COc1cccc(CNC(=O)CN2C(=O)CCc3cc(S(=O)(=O)N4CCOCC4)ccc32)c1 -9.6%
N#Cc1cc([N+](=O)[O-])ccc1Oc1cccc(/C=N/NC(=O)c2ccc(Cl)cc2)c1 3.79%
Cc1nnc(C)n1-c1ccc(C(=O)Nc2cccc(Br)c2)cc1 -7.42%
COc1ccc(CNC(=O)C2CCCC2)cc1 -10.1%
CC1=C(C(=O)OCC(C)C)C(c2ccc(OCc3ccccc3)cc2)N2C(=O)CCSC2=N1 (stereo not given) -15.6%
COCCCNC(=O)c1ccc2c(c1)ncn2-c1ccccc1OC 14.4%
C#CC(C)(CC)NC(=O)Cn1nnc(-c2ccc(OCc3c(F)cccc3Cl)cc2)n1 (stereo not given) -20.5%
CCc1ccc(CNC(=O)c2cc3c(=O)n(CC)c4ccccc4c3s2)cc1 -7.41%
O=C(c1cn2ccccc2n1)N1CCc2c([nH]c3ccccc23)C1c1ccccn1 (stereo not given) -25.6%
O=C(NC(=O)c1ccccc1N1CCCCC1)Nc1ccc(Br)cc1 -15.4%
O=C(Nc1ccc(Oc2ccccc2)cc1)C1CCN(S(=O)(=O)c2ccc(Cl)cc2)CC1 2.08%
COc1ccc(NC(=O)CCc2nnc3n(CC(C)C)c(=O)c4ccccc4n23)cc1OC -24.4%
CCOC(=O)c1ccc(NC(=O)Cn2c(=O)n(-c3ccc(C)cc3)c(=O)c3c2cnn3C)cc1 -6.14%
Cc1c(Cl)cccc1NC(=O)C1CCCN(c2ncnc3onc(C)c23)C1 (stereo not given) -4.85%
CCc1ccccc1NC(=O)N1CCN(C(=O)c2nsc3ccccc23)CC1 -18.2%
COC(=O)c1ccccc1NC(=O)c1ccc(COc2ccccc2Cl)o1 15.8%
CCCNC(=O)c1ccc(Cn2c(SCC(N)=O)nc3ccccc3c2=O)cc1 -18.5%
CSc1nc(-c2ccccc2Cl)nc2c1Cc1c(CO)cnc(C)c1O2 -27.5%
CCOC(=O)c1ccc(NC(=O)c2csc3c2CCCCC3)cc1 6.91%
CCCCOCCCNC(=O)c1ccccc1OCC -7.56%
COc1cccc(NC(=O)C(=O)NCC(c2ccc3c(c2)OCO3)N2CCN(C)CC2)c1 (stereo not given) 3.55%
CCCN(C(=O)Cn1ncc2c([nH]c3ccc(C)cc32)c1=O)c1ccccc1C -26.2%
CCc1ccccc1OCCSc1nc(-c2cccs2)nc2cc(=O)[nH]n12 -14.3%
Cc1cc(C)n(-c2ccc(NC(=O)C3CCCCN3C(=O)c3cccs3)cc2)n1 (stereo not given) -13.1%
Cc1cc(NS(=O)(=O)c2ccc(NC(=O)c3ccccc3C)cc2)nc(C)n1 0%

Potency, active:
COc1ccc(N=C2C=CC(=O)O2)cc1 79.4 µM
CCCc1cc(=S)n2c([nH]c3ccccc32)c1C#N 25.1 µM
COc1ccc(C(=O)c2c(C)c(CCC#N)n3ccccc23)c(OC)c1 35.5 µM
CCCCOc1ccc(CN2C(=O)C(=O)c3cc(Br)cc(C)c32)cc1OC 14.1 µM
Cc1ncc(CO)c(/C=N/NC(=O)c2cccc(S(=O)(=O)N3CCCC3)c2)c1O 22.4 µM
CCOC(=O)c1sc(NC(=O)CSc2nc(C)cc(C(F)(F)F)n2)c(C#N)c1C 50.1 µM
O=C(O)c1ccc(Cn2cnc3c(=S)nc[nH]c32)cc1 3.55 µM
COc1ccc(-n2c(-c3ccc(OC)c(OC)c3)n[nH]c2=S)cc1 1.26 µM
CCOc1ccc(-c2n[nH]c(=S)n2/N=C/c2cc3c(cc2[N+](=O)[O-])OCO3)cc1 17.8 µM
COc1ccc(C2Nc3ccc(NC(=O)COC(C)=O)cc3C(=O)N2Cc2ccccc2)cc1COc1ccc(NC(C)=O)cc1 (stereo not given) 79.4 µM
O=C1Nc2ccc(Br)cc2/C1=N/N=C/C1=C(N2CCOCC2)C(=C\c2ccccc2)/CC1 5.01 µM
